SMN2 splice up = qHTS Assay for Enhancers of SMN2 Splice Variant Expression; HEK293 SMN2-luciferase splicing reporter, luminescence, 30-36 h; Potency, µM (doses to about 46.1 µM), for inactives: at the top dose activity change, positive = activation, usual class: activators; hit rate 2.8% among 210,000; AID 1458, 2008; also: % of control where 0% means no effect; nearly all actives have a fitted effect of over 55% in size
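HEK293 cells carry an SMN2 […]–luciferase reporter in which exon 7 inclusion puts luciferase in frame. Cells were plated 10-12 h before compound addition, then incubated 30-36 h at 37C. ONE-Glo luminescence was read; sodium butyrate at 4.5 mM final served as control.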
NPC1 prom act = qHTS Assay for NPC1 Promoter Activators; Huh7 NPC1 promoter luciferase reporter, 24 h; Potency, µM (doses to about 9.22 µM), for the others: at the top dose activation, usual class: activators; hit rate 2.4% among 320,000; also: % of control where 0% means no effect; nearly all actives have a fitted effect of over 60% in size
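Compounds in DMSO were transferred onto Huh7 NPC1-luciferase reporter cells pre-incubated 2 h; after 24 h at 37 °C, Amplite reagent was dispensed and luminescence recorded 10 min later.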
ELG1 genotox = qHTS screen for small molecules that induce genotoxicity in human embryonic kidney (HEK293T) cells expressing luciferase-tagged ELG1. AID 504466, 2011. Potency, µM (series often up to 46 µM), inactives show at the highest dose activity change, positive = activation, hits mostly activators. HEK293T ELG1-luciferase reporter, luminescence, 16 h. hit rate 1.3% among 330,000; also: % of control where 0% means no effect; nearly all actives have a fitted effect of over 60% in size
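Quantitative HTS format in 1536-well plates. HEK293T ELG1-luciferase reporter cells receive test compound and are incubated 16 hr at 37 °C, 5% CO2; ONE-Glo added, 30 min room temperature, then luminescence read.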
FLuc modulator = qHTS profiling assay for firefly luciferase inhibitor/activator using purifed enzyme and Km concentrations of substrates (counterscreen for miR-21 project); hit rate 6.9% among 360,000; purified FLuc, Km substrates, luminescence inhibition; AID 588342, 2011; Potency, µM (doses to about 57.5 µM), for inactives: at the highest dose activity change, negative = inhibition, most hits filed as inhibitors;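 also: plate controls were vehicle for no effect and reference inhibitor for full effect; nearly all actives have a fitted effect of over 55% in size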
Target sequence (P08659 whole entry, looked up): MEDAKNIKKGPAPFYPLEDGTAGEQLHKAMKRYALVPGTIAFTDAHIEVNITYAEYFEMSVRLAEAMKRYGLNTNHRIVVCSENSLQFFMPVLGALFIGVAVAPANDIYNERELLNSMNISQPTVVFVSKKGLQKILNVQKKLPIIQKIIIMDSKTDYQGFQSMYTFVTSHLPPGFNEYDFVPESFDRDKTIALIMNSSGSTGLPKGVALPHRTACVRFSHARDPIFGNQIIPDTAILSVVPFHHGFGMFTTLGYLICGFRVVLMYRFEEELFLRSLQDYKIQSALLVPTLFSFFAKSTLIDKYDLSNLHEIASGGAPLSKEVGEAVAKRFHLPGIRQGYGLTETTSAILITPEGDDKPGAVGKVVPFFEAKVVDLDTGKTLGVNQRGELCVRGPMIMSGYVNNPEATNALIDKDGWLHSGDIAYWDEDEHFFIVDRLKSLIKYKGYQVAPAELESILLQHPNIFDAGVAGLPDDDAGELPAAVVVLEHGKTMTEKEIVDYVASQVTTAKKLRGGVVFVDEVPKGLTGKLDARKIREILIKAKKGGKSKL
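Biochemical qHTS of compounds, final roughly 60 µM downward over six points, against 10 nM purified firefly luciferase using Km concentrations of substrates (10 uM D-luciferin, 10 uM ATP) in Tris acetate pH 7.5 buffer; luminescence output.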
KinaseGlo FLuc = Counterscreen for Luciferase (Kinase-Glo TM) Inhibition; Luciferin 4-monooxygenase (Photuris pensylvanica), Q27757; Kinase-Glo luciferase, ATP luminescence, 8 min; Potency, µM (highest dose often 38.3 µM), without a hit: at the top dose activity change, negative = inhibition, actives largely listed as inhibitors; hit rate 0.28% among 200,000; AID 1379, 2008; also: % is scaled to controls: 0 for no effect and ±100 for the full control effect; nearly all actives have a fitted effect of over 60% in size
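Compounds were added to a substrate mix at pH 7.2 (50 mM imidazole, 10 uM ATP, within the enzyme's linear range), followed by Kinase-Glo detection reagent; luminescence was measured after 8 minutes at ambient temperature.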
Rab9 promoter act = qHTS Assay for Rab9 Promoter Activators | Huh7 Rab9 promoter-luciferase reporter, luminescence, 24 h | Potency, µM (titrated, usually from 9.22 µM), for inactives: at the highest dose activation, negative = inhibition, most hits filed as activators | hit rate 2.8% among 320,000; also: % of control where 0% means no effect; nearly all actives have a fitted effect of over 60% in size
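Measured in stably transfected Huh7 cells bearing a Rab9 promoter–luciferase construct: 24 h compound treatment at 37 °C, followed by luminescence detection.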
An asterisk follows results filed as active; u = inconclusive; x = no result given; [ ] = dose if it differs, or a comment. Only some compounds are listed: those with a hit (about 7.3% of all), similar ones and a draw of the others. Calls follow the shape of the dose curve; as a rule, active = well fitted curve in the direction sought with a large enough effect; inconclusive = small, poorly fitted or top-dose-only effect, or another doubt; inactive = no such curve, though single readings can be large; an effect the other way counts as inactive or inconclusive. Potency is read from the fitted curve at half-maximal effect.

SMILES	SMN2 splice up	NPC1 prom act	ELG1 genotox	FLuc modulator	KinaseGlo FLuc	Rab9 promoter act
Cc1ccc2nc(-c3ccc(NC(=O)CSc4ccccc4)cc3)[nH]c2c1	3.5µM*	1.6µM*	u	u	3%	2.5µM*
CN1C(=O)[C@@H]2[C@H](C1=O)[C@@H]1C(=O)Nc3ccccc3C(=O)N1[C@@H]2c1ccc(F)cc1	x	1%	0%	-1%	x	-5%
O=C(NCc1ccccc1)C1CCCN(S(=O)(=O)c2ccc(F)cc2)C1 (centres undefined)	x	1%	-2%	-1%	x	-1%[1.84 µM]
Cc1nn(C)cc1CNC(=O)Nc1cccc(Cl)c1	u	u	28%	u	-3%	3.5µM*
NC1=NCCN1CC(=O)O	-3%	x	x	x	-3%	x
Cc1ccnc(NC(=O)COc2ccccc2[N+](=O)[O-])c1	5µM*	2.2µM*	u	1.7µM*	-29%	u
CCOc1cccc2sc(NC(=O)c3ccc(Br)s3)nc12	-21%	19%	-1%	2.7µM*	-1%	16%
Cc1[nH][nH]c(=O)c1C(c1ccc(-c2cccc(C(=O)O)c2)o1)c1c(C)[nH][nH]c1=O	x	20%	14%	15µM*	-2%	u
COc1ccc(NC(=O)CSc2ccc3nnc(-c4cccnc4)n3n2)c(OC)c1	-12%	-4%	-12%	0%	-1%	0%
CC(C)CSc1nc2ccccc2c(=O)[nH]1	4%	0%	6%	-10%	5%	2%
CC(C)(C)c1ccc(NC(=O)Nc2ccc(F)cc2)cc1	13µM*	1.8µM*	u	2.4µM*	0%	2.5µM*
N#C/C(=C\c1ccc[nH]1)C(=O)Nc1ccccc1Cl	x	0.71µM*	u	-16%	x	u
Nc1cc(C2CCCC2)nn1-c1ccccc1	20µM*	2.2µM*	u	15µM*	13µM*	u
C=CCOc1ccc(Br)cc1/C=C1/SC(=Nc2ccc(C(=O)O)cc2)NC1=O	-18%	-6%	-4%	u	-4%	-7%
CCc1noc(C)c1C(=O)Nc1nc(-c2ccc(OC)c(OC)c2)cs1	x	-4%	-39%	-13%	x	-7%
COc1cc(/C=C2/C(=O)N(c3ccc(C(=O)O)cc3)N=C2C)cc(OC)c1O	x	-3%	0%	u	x	0%
c1ccc(-c2nnc(-c3ccco3)o2)cc1	x	3.2µM*	2.1µM*	21µM*	u	3.2µM*
O=C(CSc1nc(O)c(Cc2ccccc2)c(=O)[nH]1)c1ccccc1	x	-3%	12%	5%	x	2%
O=[N+]([O-])c1cccc(NC(=S)Nc2nc(-c3ccccc3Cl)cs2)c1	x	-8%	-11%	-2%	x	-4%
COC(=O)[C@H](CCSC)NC(=O)c1cccnc1SC	x	0%	-3%	-2%	x	-4%
O=C1c2ccccc2CCC12N=NCC2c1ccccc1 (centres undefined)	-15%	-5%	2%	17µM*	-3%	-5%
Cc1ccsc1/C=N/NC(=O)c1ccco1	24%	15%	13%	u	-8%	17%
COc1ccc(-c2cnnc(N/N=C/c3ccc(O)c(OC)c3)n2)cc1	13µM*	-19%	7%	1.2µM*	-14%	-4%
O=C(O)Cc1sc(-c2ccccc2)nc1-c1ccccc1	-2%	2%	0%	u	2%	2%
CCc1sc(C(=O)Nc2nc(C)cs2)cc1C	x	1.3µM*	u	1.9µM*	x	u
SMILES	SMN2 splice up	NPC1 prom act	ELG1 genotox	FLuc modulator	KinaseGlo FLuc	Rab9 promoter act
CCOC(=O)C1(Cc2cccc(OC)c2)CCCN(C(=O)c2ccccc2C)C1 (centres undefined)	x	u	11%	27µM*	x	u
COc1cc(Cl)c(C)cc1NC(=O)Cc1ccc(OC)c(OC)c1	-70%	-4%	-5%	3%	2%	2%
NC(=O)c1sc(=S)n2c1[nH]c(=O)c1sccc12	25%	0%	-5%	u	4%	2%
Fc1ccc(Cl)cc1/C=N/n1cnnc1SCc1ccccc1	-7%	0%	8%	-1%	0%	4%
CCCCOC(=O)Nc1ccc(C)c(Cl)c1	u	3.5µM*	u	6.7µM*	-8%	2.8µM*
C/C(=N\NS(=O)(=O)c1ccccc1)c1cc(Cl)cc(Cl)c1O	-37%	-15%	6%	u	3%	-2%
COc1ccc(-c2nc(CSCC(=O)NCc3ccc4c(c3)OCO4)c(C)o2)cc1	-17%	-1%	-6%	27µM*	17%	1%
CCN(CC(=O)Nc1ccccc1OC)C(=O)CCOc1ccc(C(C)(C)C)cc1	x	-3%	16%	-14%	x	-5%
Fc1ccccc1/C=N/Nc1nn[nH]n1	-16%	-3%	5%	0%	-3%	14%
Cc1c(C(=O)Nc2ccccc2)csc1-c1ccccc1	13µM*	1.1µM*	3.7µM*	0.21µM*	-19%	0.71µM*
O=c1c(-c2cnn(-c3ccccc3)c2)coc2cc(O)ccc12	x	2.8µM*	u	5.4µM*	x	1.8µM*
COc1ccc2c(c1)S/C(=C\C(=O)c1ccncc1)N2C	2%	u	21µM*	6.7µM*	-8%	u
CCCN(CCC)c1ccc(/C=C/c2ccc3cc(OCC)ccc3n2)cc1	x	u	10%	6.7µM*	x	2.2µM*
Oc1c(C=Nc2ccc(Cl)cn2)sc2ccccc12	x	u	5.8µM*	0.34µM*	x	u
O=C(N/N=C/c1ccc(Br)s1)c1cccnc1	-2%	-1%	-1%	-17%	-6%	0%
COC(c1ccccc1)c1nnc(CCC(=O)N(C)C(C2CC2)C2CC2)o1 (centres undefined)	x	u	u	13µM*	8%	2.8µM*
Cc1nc(NC(=O)c2cncc(Br)c2)ccc1Br	x	u	5%	0%	x	u
COC(=O)CSc1nnc(-c2ccc(S(=O)(=O)NCc3ccccc3Cl)cc2)o1	-11%	-3%	1%	0%	-4%	-1%
CCCCn1c(N)c(N(CCOC)C(=O)c2ccc(-c3cccc(C(F)(F)F)c3)o2)c(=O)[nH]c1=O	x	-1%	1%	2%	x	-2%
O=C1CCCc2nc(N3CCc4ccccc43)ncc21	13µM*	3.2µM*	3.3µM*	2.7µM*	u	1.6µM*
Cc1ccc(C)c(NC(=O)c2nnn(CC(=O)Nc3cccc(C)c3C)c2N)c1	x	x	x	2%	x	x
Clc1ccc(-c2csc(Nc3cccnc3)n2)cc1	x	u	6%	-20%	x	27%
CCn1c(SCC(=O)Nc2nccs2)nnc1-c1ccc(C)cc1	-4%	-2%	-3%	-6%	0%	1%
COc1ccc(-c2nnc3c4ccccc4c(C)nn23)cc1	u	u	u	15µM*	8%	u
COc1cc(-c2nc3sccn3c2Nc2cccc(C)c2)ccc1O	23%	x	x	u	x	x
